mcGAS RapidFire = inhibitors of Mus musculus cyclic GMP-AMP synthase, initial high-throughput assay, cell-free, RapidFire MS. recombinant mouse cGAS, cGAMP by RapidFire MS. inhibition, % at 12.5 µM. hit rate 0.18% among 130,000;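 active = inhibition of cGAS enzyme activity at or above 60%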;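 note: enzyme stimulated by 45 bp dsDNA with ATP and GTP substrates; cGAMP share of summed cGAMP plus half ATP and half GTP signals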
Target sequence (Q8C6L5 whole entry, looked up): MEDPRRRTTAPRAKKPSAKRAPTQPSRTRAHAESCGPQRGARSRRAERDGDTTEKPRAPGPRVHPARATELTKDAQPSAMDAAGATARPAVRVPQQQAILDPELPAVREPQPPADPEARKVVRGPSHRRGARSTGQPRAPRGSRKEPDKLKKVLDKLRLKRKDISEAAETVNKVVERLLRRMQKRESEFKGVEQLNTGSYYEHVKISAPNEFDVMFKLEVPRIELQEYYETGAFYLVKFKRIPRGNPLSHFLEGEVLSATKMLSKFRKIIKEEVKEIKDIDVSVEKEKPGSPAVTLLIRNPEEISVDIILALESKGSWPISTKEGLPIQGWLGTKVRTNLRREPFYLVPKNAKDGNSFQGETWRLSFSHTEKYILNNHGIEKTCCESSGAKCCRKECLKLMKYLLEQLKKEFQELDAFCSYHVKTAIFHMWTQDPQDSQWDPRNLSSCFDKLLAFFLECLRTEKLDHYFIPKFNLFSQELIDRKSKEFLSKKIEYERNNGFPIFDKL
Active calls of the source: *; ! = not active in a repeat. This excerpt belongs to a sample that is enriched for hits.

`CC1CNCCN1c1nccn2cnnc12` (configuration not stated) gave mcGAS RapidFire -38.
For CC(Cc1ccc(F)cc1)NC(=O)CC(C)C(C)C (configuration not stated) the results were mcGAS RapidFire 3.
For Oc1c(Cl)c(Cl)c(Cl)c(Cl)c1Cl the results were mcGAS RapidFire 98*.
Screening Cc1ccc(C=C2CC3C4CC=C5CC(O)CCC5(C)C4CCC3(C)C2O)o1 (configuration not stated) returned mcGAS RapidFire -24.
CC(C(=O)NCc1cc(C(C)(C)C)n[nH]1)N1CCCC1=O (configuration not stated) was read as mcGAS RapidFire -5.
Screening c1cc2c(c(-c3cnn4cccnc34)c1)CCNC2 returned mcGAS RapidFire -13.
`CCCCCCC(C)OC(=O)COc1ccc(Cl)cc1Cl` (configuration not stated) gave mcGAS RapidFire -8.
`O=C(O)c1ccccc1-c1c2cc(Br)c(=O)cc-2oc2[c]([Hg])c(O)c(Br)cc12` gave mcGAS RapidFire 99*!.
CCC1NCCC1c1ccc(C)cc1 (configuration not stated) was read as mcGAS RapidFire -7.
For CO[C@H]1[C@H](O)[C@H](O[C@H]2CC[C@]3(C)C4CC[C@]5(C)C(C6=CC(=O)OC6)CC[C@]5(O)C4CC[C@@H]3C2)O[C@@H](C)[C@@H]1O (some centres not stated) the results were mcGAS RapidFire -14.
`COc1cc(OC)c(C=NNP(=S)(c2ccccc2)c2ccccc2)c(OC)c1` gave mcGAS RapidFire -2.
Screening CC(O)=C(C#N)P(=S)(c1ccccc1)c1ccccc1 returned mcGAS RapidFire -1.
COc1ccc(C)cc1CCNC1CCC(C)CC1 (configuration not stated) was read as mcGAS RapidFire -6.
For O=C(O)COc1ccccc1 the results were mcGAS RapidFire 7.
CC(=O)OCC1=C(C(=O)O)N2C(=O)[C@@H](NC(=O)CCCC(N)C(=O)O)C2SC1 (some centres not stated) was read as mcGAS RapidFire 73*!.
`CC(=O)c1cc(C(C)(C)C)cc2c1CCC2(C)C` gave mcGAS RapidFire -9.
Screening CN1C(=O)C(C2c3ccccc3Oc3c2c(=O)n(C)c(=O)n3C)C(=O)N(C)C1=O (configuration not stated) returned mcGAS RapidFire -6.
For O=C1CCCN1c1ccc(NC2CN3CCC2CC3)cc1 (configuration not stated) the results were mcGAS RapidFire -15.
`Cc1cc(C(=O)N2CCN3CCN(C)CC3C2)c(=O)n(C)c1C` (configuration not stated) gave mcGAS RapidFire 0.
For Oc1cc(Cl)ccc1Oc1ccc(Cl)cc1Cl the results were mcGAS RapidFire -18.
`Cc1ccc(C2=CCN(Cc3nc4ccsc4c(=O)[nH]3)CC2)cc1` gave mcGAS RapidFire -5.
Screening CC(=O)NS(=O)(=O)c1ccc(NC(=O)c2cccn(Cc3ccc(C)cc3)c2=O)cc1 returned mcGAS RapidFire -5.
CC(C)(C)C(=O)NC1CCSC1=O (configuration not stated) was read as mcGAS RapidFire 76*.
`Cc1ccc(CC2(CCc3ccncc3)C(=O)NC(=O)NC2=O)s1` gave mcGAS RapidFire -4.
`CN(C)c1ccc2c(c1)N=C(c1ccc(Cl)cc1)OP2(=S)N1CCOCC1` (configuration not stated) gave mcGAS RapidFire -5.
`COc1cccc(CN2CCCC(C(=O)c3ccc(Cl)cc3)C2)c1O` (configuration not stated) gave mcGAS RapidFire -7.
For O=C(O)COc1ccc(Cl)cc1Cl the results were mcGAS RapidFire 96*.
`CCCSc1ncc(CN2C[C@H]3C[C@H](O)[C@@H](O)C[C@H]3C2)cn1` gave mcGAS RapidFire -11.
CCC(NCc1ccco1)c1nc2ccccc2c(=O)n1-c1ccc(Cl)cc1 (configuration not stated) was read as mcGAS RapidFire 0.
Screening CN(C/C=C/Cl)C1Cc2ccccc2C1 returned mcGAS RapidFire -9.
FC(F)(F)c1ccccc1C1=CCNCC1 was read as mcGAS RapidFire -11.
Screening O=C(O)COc1cc(Cl)c(Cl)cc1Cl returned mcGAS RapidFire 98*.
`Cc1cccc(Cn2cccc(C(=O)Nc3ccccc3F)c2=O)c1` gave mcGAS RapidFire -5.
For CCC(C)(C)C(=O)NC1CCSC1=O (configuration not stated) the results were mcGAS RapidFire 6.
`O=c1c(O)c(-c2ccc(O)c(O)c2)oc2c(O)c(O)cc(O)c12` gave mcGAS RapidFire 93*.
